Measured values from PubChem BioAssay (NCI).
Values joined by “and” are separate entries in the source; they are usually repeats but may differ in a detail not shown here. Equal values may be shown once. About 83,000 compounds went through this panel and 20% of them were active in at least one assay; those are over-represented in the sample as a whole.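 The test compound was applied at a single concentration to cells in 96-well plates for 48 hours, and percent growth was recorded.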 Values without a mark were called inactive. Active and inactive are the calls of the source. How the source made its calls: active means growth percent below 10; inactive means the rest.

What follows are compounds tested on MDA-MB-468 breast (assay: NCI-60 one-dose screen, 48 h (100 = growth as untreated, 0 = no growth, -100 = all killed)). Conditions: 10 µM unless noted.
For `COc1ccc(-c2cnoc2-c2ccc(OC)cc2O)cc1`, the growth was 1% (active). `Cc1[nH]c(C(=O)Nc2ccc(C(=O)NCC3CCNCC3)cc2OC(C)C)c(Cl)c1Cl` showed a growth of 21.5%. With `COc1cccc(-c2nn(-c3ccccc3)cc2-c2ccnc(NCCCNS(=O)(=O)c3ccccc3)c2)c1` the growth was 8.98% (active). `O=C(CN1CCN(c2cc3c(cc2F)c(=O)c(C(=O)O)cn3C2CC2)CC1)Nc1ccc(Cl)cc1` was tested, and the growth was 86% and 91.1%. `S=C1SCN(Cc2ccccc2)CN1Cc1ccccc1` was tested, and the growth was 38.5%. In the case of `CN(C)c1ccc2cc(-c3ccccc3F)c(N)nc2c1`, the growth is reported as 25.6%. With `Cc1cccc(NC(=O)c2sc3nc4c(cc3c2N)CCCC4)c1` the growth was 24.7%. In the case of `Cc1cc(C)n(-c2nnc3n2N=C(c2ccc(-c4ccccc4)cc2)CS3)n1`, the growth is reported as -5.89% (active). With `C=C1C(=O)O[C@H]2[C@H]1CC/C(COC(=O)C(=O)c1c[nH]c3ccccc13)=C\CC[C@@]1(C)O[C@@H]21` the growth was -59.8% (active). In the case of `C=CCn1c(SCC(=O)Nc2cccc(C(=O)/C=C/c3cc(OC)c(OC)c(OC)c3)c2)nc2ccccc2c1=O`, the growth is reported as 35.3%. With `COc1ccc(/C=C/c2nc(N3CCOCC3)c3cc(F)c(F)cc3n2)cc1OC` the growth was -6.96% (active).
